Reference: article PMC5540273 (PLoS ONE, 2017)
Where two headings read alike, the source gives them in different places.

Key:
PRKX = conditions: concentration: 1 μM, replicates: in singlicate; n = 1
PRP4 = conditions: concentration: 1 μM, replicates: in singlicate; n = 1
PYK2 = tested on: T1, PYK2; conditions: concentration: 1 μM, replicates: in singlicate; n = 1
T1 construct: gene PTK2B

QSK = conditions: concentration: 1 μM, replicates: in singlicate; n = 1
RAF1 = conditions: concentration: 1 μM, replicates: in singlicate; n = 1
RET = conditions: concentration: 1 μM, replicates: in singlicate; n = 1
RIOK1 = conditions: concentration: 1 μM, replicates: in singlicate; n = 1
RIOK2 = conditions: concentration: 1 μM, replicates: in singlicate; n = 1
RIOK3 = conditions: concentration: 1 μM, replicates: in singlicate; n = 1
RIPK1 = conditions: concentration: 1 μM, replicates: in singlicate; n = 1
RIPK2 = conditions: concentration: 1 μM, replicates: in singlicate; n = 1
RIPK4 = conditions: concentration: 1 μM, replicates: in singlicate; n = 1
RIPK5 = conditions: concentration: 1 μM, replicates: in singlicate; n = 1
ROCK1 = conditions: n = 1
ROCK2 = conditions: concentration: 1 μM, replicates: in singlicate; n = 1
ROS1 = conditions: concentration: 1 μM, replicates: in singlicate; n = 1
[1] = tested on: RPS6KA4(Kin.Dom.1-N-terminal); conditions: concentration: 1 μM, replicates: in singlicate; n = 1
[2] = tested on: RPS6KA4(Kin.Dom.2-C-terminal); conditions: concentration: 1 μM, replicates: in singlicate; n = 1
[3] = tested on: RPS6KA5(Kin.Dom.1-N-terminal); conditions: concentration: 1 μM, replicates: in singlicate; n = 1
[4] = tested on: RPS6KA5(Kin.Dom.2-C-terminal); conditions: concentration: 1 μM, replicates: in singlicate; n = 1
[5] = concentration: 1 μM, replicates: in singlicate
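Note: KINOMEscan kinase panel screen.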

SMILES: Nc1n[nH]c2ncc(-c3ccccc3)cc12 [SB-517081]
- %Inh (PRKX): 0%
- %Inh (PRP4): 24%
- %Inh (PYK2): 0%
- %Inh (QSK): 1%
- %Inh (RAF1): 0%
- %Inh (RET): 12%
- %Inh (RIOK1): 6%
- %Inh (RIOK2): 0%
- %Inh (RIOK3): 4%
- %Inh (RIPK1): 0%
- %Inh (RIPK2): 18%
- %Inh (RIPK4): 19%
- %Inh (RIPK5): 5%
- %Inh (ROCK1; [5]): 14%
- %Inh (ROCK2): 2%
- %Inh (ROS1): 0%
- %Inh [1]: 7%
- %Inh [2]: 0%
- %Inh [3]: 41%
- %Inh [4]: 25%

SMILES: Cl.NS(=O)(=O)c1cccc(Nc2cc(-c3ccc(F)cc3)n[nH]2)c1 [GW824645]
- %Inh (PRKX): 0%
- %Inh (PRP4): 0%
- %Inh (PYK2): 0%
- %Inh (QSK): 0%
- %Inh (RAF1): 10%
- %Inh (RET): 0%
- %Inh (RIOK1): 0%
- %Inh (RIOK2): 0%
- %Inh (RIOK3): 11%
- %Inh (RIPK1): 0%
- %Inh (RIPK2): 0%
- %Inh (RIPK4): 15%
- %Inh (RIPK5): 22%
- %Inh (ROCK1; [5]): 0%
- %Inh (ROCK2): 18%
- %Inh (ROS1): 11%
- %Inh [1]: 17%
- %Inh [2]: 0%
- %Inh [3]: 0%
- %Inh [4]: 3%

SMILES: CCC(=O)c1c(-c2ccccc2)c2cc(Cl)ccc2c(=O)n1Cc1cc(C(=O)NC2CC2)n(C)n1
- %Inh (PRKX): 0%
- %Inh (PRP4): 0%
- %Inh (PYK2): 0%
- %Inh (QSK): 0%
- %Inh (RAF1): 40%
- %Inh (RET): 0%
- %Inh (RIOK1): 0%
- %Inh (RIOK2): 17%
- %Inh (RIOK3): 10%
- %Inh (RIPK1): 0%
- %Inh (RIPK2): 0%
- %Inh (RIPK4): 0%
- %Inh (RIPK5): 18%
- %Inh (ROCK1; [5]): 11%
- %Inh (ROCK2): 0%
- %Inh (ROS1): 0%
- %Inh [1]: 0%
- %Inh [2]: 6%
- %Inh [3]: 15%
- %Inh [4]: 1%

SMILES: COc1cc2ncn(-c3cc(OCCCc4ccccc4)c(C(N)=O)s3)c2cc1OC [GSK205189]
- %Inh (PRKX): 3%
- %Inh (PRP4): 0%
- %Inh (PYK2): 5%
- %Inh (QSK): 0%
- %Inh (RAF1): 0%
- %Inh (RET): 0%
- %Inh (RIOK1): 26%
- %Inh (RIOK2): 0%
- %Inh (RIOK3): 12%
- %Inh (RIPK1): 0%
- %Inh (RIPK2): 20%
- %Inh (RIPK4): 0%
- %Inh (RIPK5): 0%
- %Inh (ROCK1; [5]): 0%
- %Inh (ROCK2): 0%
- %Inh (ROS1): 13%
- %Inh [1]: 5%
- %Inh [2]: 0%
- %Inh [3]: 0%
- %Inh [4]: 0%

SMILES: COc1cc2ncn(-c3cc(OCc4ccncc4Br)c(C(N)=O)s3)c2cc1OC [GW854278]
- %Inh (PRKX): 26%
- %Inh (PRP4): 0%
- %Inh (PYK2): 7%
- %Inh (QSK): 2%
- %Inh (RAF1): 7%
- %Inh (RET): 20%
- %Inh (RIOK1): 38%
- %Inh (RIOK2): 14%
- %Inh (RIOK3): 39%
- %Inh (RIPK1): 3%
- %Inh (RIPK2): 26%
- %Inh (RIPK4): 0%
- %Inh (RIPK5): 9%
- %Inh (ROCK1; [5]): 11%
- %Inh (ROCK2): 0%
- %Inh (ROS1): 6%
- %Inh [1]: 2%
- %Inh [2]: 0%
- %Inh [3]: 0%
- %Inh [4]: 7%

SMILES: CCc1nc(-c2cccc(C)c2)c(-c2ccncc2)s1
- %Inh (PRKX): 0%
- %Inh (PRP4): 26%
- %Inh (PYK2): 0%
- %Inh (QSK): 0%
- %Inh (RAF1): 22%
- %Inh (RET): 0%
- %Inh (RIOK1): 12%
- %Inh (RIOK2): 8%
- %Inh (RIOK3): 12%
- %Inh (RIPK1): 0%
- %Inh (RIPK2): 76%
- %Inh (RIPK4): 7%
- %Inh (RIPK5): 0%
- %Inh (ROCK1; [5]): 0%
- %Inh (ROCK2): 0%
- %Inh (ROS1): 11%
- %Inh [1]: 2%
- %Inh [2]: 0%
- %Inh [3]: 0%
- %Inh [4]: 18%

SMILES: Nc1nccc2scc(-c3ccc4c(c3)CCN4C(=O)Cc3ccccc3)c12 [GSK2576924]
- %Inh (PRKX): 14%
- %Inh (PRP4): 13%
- %Inh (PYK2): 0%
- %Inh (QSK): 0%
- %Inh (RAF1): 5%
- %Inh (RET): 11%
- %Inh (RIOK1): 13%
- %Inh (RIOK2): 6%
- %Inh (RIOK3): 11%
- %Inh (RIPK1): 71%
- %Inh (RIPK2): 58%
- %Inh (RIPK4): 3%
- %Inh (RIPK5): 12%
- %Inh (ROCK1; [5]): 0%
- %Inh (ROCK2): 38%
- %Inh (ROS1): 18%
- %Inh [1]: 13%
- %Inh [2]: 0%
- %Inh [3]: 25%
- %Inh [4]: 14%

SMILES: CCn1c(-c2ccoc2)nc2cnccc21 [SB-733887]
- %Inh (PRKX): 0%
- %Inh (PRP4): 58%
- %Inh (PYK2): 4%
- %Inh (QSK): 0%
- %Inh (RAF1): 21%
- %Inh (RET): 1%
- %Inh (RIOK1): 28%
- %Inh (RIOK2): 0%
- %Inh (RIOK3): 27%
- %Inh (RIPK1): 0%
- %Inh (RIPK2): 6%
- %Inh (RIPK4): 30%
- %Inh (RIPK5): 0%
- %Inh (ROCK1; [5]): 0%
- %Inh (ROCK2): 23%
- %Inh (ROS1): 0%
- %Inh [1]: 0%
- %Inh [2]: 0%
- %Inh [3]: 9%
- %Inh [4]: 0%

SMILES: COc1cc(OC)cc(-c2cc3cnc(N)nc3nc2NC(=O)NC(C)(C)C)c1
- %Inh (PRKX): 5%
- %Inh (PRP4): 0%
- %Inh (PYK2): 4%
- %Inh (QSK): 0%
- %Inh (RAF1): 0%
- %Inh (RET): 32%
- %Inh (RIOK1): 8%
- %Inh (RIOK2): 0%
- %Inh (RIOK3): 45%
- %Inh (RIPK1): 0%
- %Inh (RIPK2): 0%
- %Inh (RIPK4): 0%
- %Inh (RIPK5): 0%
- %Inh (ROCK1; [5]): 0%
- %Inh (ROCK2): 0%
- %Inh (ROS1): 0%
- %Inh [1]: 16%
- %Inh [2]: 0%
- %Inh [3]: 5%
- %Inh [4]: 0%

SMILES: O=C(Nc1n[nH]c2cc(-c3ccccc3F)ccc12)C1CC1 [SB-733371]
- %Inh (PRKX): 0%
- %Inh (PRP4): 7%
- %Inh (PYK2): 15%
- %Inh (QSK): 6%
- %Inh (RAF1): 35%
- %Inh (RET): 0%
- %Inh (RIOK1): 50%
- %Inh (RIOK2): 0%
- %Inh (RIOK3): 63%
- %Inh (RIPK1): 78%
- %Inh (RIPK2): 11%
- %Inh (RIPK4): 13%
- %Inh (RIPK5): 0%
- %Inh (ROCK1; [5]): 0%
- %Inh (ROCK2): 0%
- %Inh (ROS1): 4%
- %Inh [1]: 0%
- %Inh [2]: 0%
- %Inh [3]: 0%
- %Inh [4]: 0%

SMILES: CCn1c(-c2nonc2N)nc2ccccc21 [SB-693162/GW549034]
- %Inh (PRKX): 24%
- %Inh (PRP4): 0%
- %Inh (PYK2): 0%
- %Inh (QSK): 0%
- %Inh (RAF1): 0%
- %Inh (RET): 22%
- %Inh (RIOK1): 0%
- %Inh (RIOK2): 14%
- %Inh (RIOK3): 0%
- %Inh (RIPK1): 0%
- %Inh (RIPK2): 0%
- %Inh (RIPK4): 6%
- %Inh (RIPK5): 53%
- %Inh (ROCK1; 1 µM): 78%
- %Inh (ROCK2): 76%
- %Inh (ROS1): 0%
- %Inh [1]: 0%
- %Inh [2]: 40%
- %Inh [3]: 0%
- %Inh [4]: 0%
